Data on 14 compounds can be found in PubChem BioAssay (NCATS).

The structures appear in SMILES notation. Results filed as inconclusive are left out. Unmarked numbers belong to inactive results. Calls of active or inactive are those of the source. Calls follow the shape of the dose curve; as a rule, active = well fitted inhibition curve with a large enough effect; inconclusive = small, poorly fitted or top-dose-only effect; inactive = flat fitted curve, though single readings scatter.

The test system of one test is Dd2. Description: qHTS profiling for inhibitors of Plasmodium falciparum proliferation (AID 504749). The settings on record: P. falciparum in erythrocytes, SYBR Green DNA, 72 h; series mostly up to 28.7 µM. Put shortly: (§1)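 In a 72 h erythrocytic culture (37 C, humidified, 5% CO2) at 2.5% hematocrit and 0.3% starting parasitemia, compounds were tested; SYBR Green I in detergent lysis buffer stained parasite DNA overnight.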
On the technique in general: Quantitative high-throughput screening tests each substance at several concentrations.

A further test relates to ECU. The description is as above. The settings on record: P. falciparum in erythrocytes, SYBR Green DNA, 72 h; series mostly up to 28.7 µM. Put shortly:
as §1

In another test the test system is FAB9. The test is described as above. As to conditions: P. falciparum in erythrocytes, SYBR Green DNA, 72 h; series mostly up to 28.7 µM. Put shortly:
as §1

Another test concerns GB4. The test is described as above. As to conditions: P. falciparum in erythrocytes, SYBR Green DNA, 72 h; series mostly up to 28.7 µM. The method, boiled down: as §1
Another test has as its system HB3. Described as above. The settings on record: P. falciparum in erythrocytes, SYBR Green DNA, 72 h; series mostly up to 28.7 µM. Put shortly: as §1
For the next test, the system named is ICS. The description is as above. The settings on record: P. falciparum in erythrocytes, SYBR Green DNA, 72 h; series mostly up to 28.7 µM. The method, boiled down: as §1
Another test concerns JCK. Described as above. As to conditions: P. falciparum in erythrocytes, SYBR Green DNA, 72 h; series mostly up to 28.7 µM. Put shortly: as §1
A further test relates to N140. Described as above. The settings on record: P. falciparum in erythrocytes, SYBR Green DNA, 72 h; series mostly up to 28.7 µM. Put shortly: as §1
The next test deals with P93_24. Described as above. As to conditions: P. falciparum in erythrocytes, SYBR Green DNA, 72 h; series mostly up to 28.7 µM. Put shortly: as §1
The next test deals with PAD. Described as above. As to conditions: P. falciparum in erythrocytes, SYBR Green DNA, 72 h; series mostly up to 28.7 µM. Put shortly:
as §1

In a further test the test system is PC15. The description is as above. As to conditions: P. falciparum in erythrocytes, SYBR Green DNA, 72 h; series mostly up to 28.7 µM. The method, boiled down: as §1
In the next test the test system is PC26. The description is as above. As to conditions: P. falciparum in erythrocytes, SYBR Green DNA, 72 h; series mostly up to 28.7 µM. The method, boiled down: as §1
The next test relates to PC49. Described as above. The settings on record: P. falciparum in erythrocytes, SYBR Green DNA, 72 h; series mostly up to 28.7 µM. The method, boiled down:
as §1

The test system of another test is SC27B. Described as above. As to conditions: P. falciparum in erythrocytes, SYBR Green DNA, 72 h; series mostly up to 28.7 µM. Put shortly: as §1
The next test concerns TAB109. Described as above. As to conditions: P. falciparum in erythrocytes, SYBR Green DNA, 72 h; series mostly up to 28.7 µM. The method, boiled down:
as §1

The test system of a further test is TAB113. Described as above. As to conditions: P. falciparum in erythrocytes, SYBR Green DNA, 72 h; series mostly up to 28.7 µM. The method, boiled down: as §1
The next test deals with TAB165. The test is described as above. As to conditions: P. falciparum in erythrocytes, SYBR Green DNA, 72 h; series mostly up to 28.7 µM. Put shortly: as §1
The test system of the next test is W2. Described as above. The settings on record: P. falciparum in erythrocytes, SYBR Green DNA, 72 h; series mostly up to 28.7 µM. Put shortly: as §1
The next test concerns CRL-7250. Description: Cytotoxic Profiling of Annotated Libraries Using Quantitative High-Throughput Screening (AID 1296008). As to max response: % is scaled to controls: 0 for no effect and ±100 for the full control effect. As to conditions: Five cell lines viability, CellTiter-Glo ATP luminescence, 48-72 h; max response: hits give low values. Put shortly: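 Cytotoxicity was measured as CellTiter-Glo ATP luminescence, read after 10 min at room temperature. Compound treatment of the cells lasted 48 or 72 hr at 37 degrees Celsius in a qHTS format.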

The subject of another test is P94_40. The experiment in a line: qHTS profiling for inhibitors of Plasmodium falciparum proliferation (AID 504749). As to conditions: P. falciparum in erythrocytes, SYBR Green DNA, 72 h; series mostly up to 28.7 µM. Put shortly:
as §1
Also: nearly all actives have a fitted effect of over 60% in size.
Potency is read from the fitted curve at half-maximal effect.

On to `Cc1ccc(S(=O)(=O)NC(=O)NN2CCCCCC2)cc1`, for which the Potency result in the test on Dd2, in the test with ECU, in the test on FAB9, in the test with GB4, in the test on HB3 and in the test on ICS was “inactive” in each case. Further, the Potency entry in the test on JCK, with N140, in the test on P93_24, in the test with PAD, with PC15 and in the test with PC26 was “inactive” each time. Also, the Potency entry with PC49, in the test with SC27B, in the test with TAB109, in the test with TAB113, in the test on TAB165 and in the test with W2 was “inactive” each time. Moreover, the result in the test on CRL-7250 was inactive.
Regarding `CC(C)NNC(=O)c1ccncc1`, the Potency entry with Dd2, in the test on ECU, in the test with FAB9, in the test on GB4, in the test with HB3 and in the test with ICS was “inactive” in each case. The Potency entry with JCK, in the test with P93_24, in the test on P94_40, in the test on PAD, with PC15 and in the test on PC26 was “inactive” in each case. Moreover, the Potency entry with PC49, in the test on SC27B, in the test on TAB113, with TAB165 and in the test on W2 was “inactive” each time. In the test with CRL-7250, the max response was -3.48%.
Regarding `CN(C)CCOC(=O)COc1ccc(Cl)cc1`, the Potency entry in the test with Dd2, with ECU, in the test with FAB9, in the test with GB4, in the test on HB3 and in the test with ICS was “inactive” in each case. Further, the Potency result in the test with JCK, with N140, in the test with P93_24, in the test with P94_40, in the test on PAD and in the test on SC27B was “inactive” each time. The Potency result in the test with TAB109, in the test with TAB113, in the test on TAB165 and with W2 was “inactive” throughout. Moreover, the max response in the test on CRL-7250 was -13.3%.
Consider `CC(N=C(NC#N)Nc1ccncc1)C(C)(C)C` (stereo not drawn), for which the Potency result with Dd2, in the test on ECU, in the test on FAB9, in the test with GB4, with HB3 and in the test on ICS was “inactive” each time. Besides, the Potency entry in the test with JCK, in the test with N140, with P93_24, with P94_40, with PAD and with PC15 was “inactive” in each case. For the same compound, the Potency result with PC26, with PC49, with SC27B, in the test with TAB109, in the test on TAB113 and in the test on TAB165 was “inactive” each time. Further, the Potency result in the test on W2 is “inactive”. Moreover, the call in the test on CRL-7250 was inactive.
Regarding `O=C(O)CN(CCOCCOCCN(CC(=O)O)CC(=O)O)CC(=O)O`, the Potency entry with Dd2, with ECU, in the test with FAB9, in the test with GB4, in the test on HB3 and in the test on ICS was “inactive” throughout. In addition, the Potency result in the test on JCK, in the test on N140, in the test with P93_24, with P94_40, with PAD and in the test on PC15 was “inactive” in each case. Besides, the Potency result with PC26, with PC49, with SC27B, in the test with TAB109, with TAB113 and with TAB165 was “inactive” each time. Moreover, the Potency result with W2 is “inactive”. In addition, the outcome with CRL-7250 was inactive.
On to `FC(F)(F)c1ccccc1-n1ccnc1`, for which the Potency result in the test with Dd2, in the test with ECU, with FAB9, with GB4, with HB3 and with ICS was “inactive” throughout. The Potency entry in the test with JCK, in the test on N140, with P93_24, with P94_40, in the test on PAD and with PC15 was “inactive” throughout. Besides, the Potency result in the test on PC26, in the test with PC49, in the test on SC27B, with TAB109, in the test on TAB113 and in the test on TAB165 was “inactive” each time. Further, the Potency entry in the test with W2 was “inactive”. Moreover, the result with CRL-7250 was inactive.
As to `Nc1ncn([C@@H]2O[C@H](CO)[C@@H](O)[C@H]2O)c(=O)n1`, the Potency result in the test with Dd2, in the test on ECU, with FAB9, in the test on GB4, in the test with HB3 and in the test on ICS was “inactive” throughout. Further, the Potency entry in the test with JCK, in the test with N140, with P93_24, in the test on P94_40, with PAD and in the test on PC15 was “inactive” throughout. Also, the Potency entry in the test on PC26, with PC49, in the test with SC27B, in the test with TAB109, in the test on TAB113 and in the test with TAB165 was “inactive” throughout. Also, the Potency entry in the test on W2 was “inactive”. The Potency with CRL-7250 is 7.5 µM (active).
For the compound `C[n+]1cc2c3c(ccc2c2ccc4cc5c(cc4c21)OCO5)OCO3`, the Potency entry with Dd2, in the test with ECU, in the test with FAB9, with HB3, with ICS and in the test with JCK was “inactive” in each case. Also, the Potency entry with N140, with P93_24, in the test on P94_40, with PAD, in the test with PC15 and with PC49 was “inactive” each time. In addition, the Potency entry in the test on SC27B, with TAB109 and with TAB165 was “inactive” in each case. Moreover, the Potency in the test with CRL-7250 was 1.84 µM (active).
As for `COc1cc(C(=O)OCCCN2CCCN(CCCOC(=O)c3cc(OC)c(OC)c(OC)c3)CC2)cc(OC)c1OC`, the Potency was 12.6 µM (active) in the test with Dd2; 8.91 µM (active) in the test with ECU; 13.5 µM (active) in the test on GB4; 8.91 µM (active) with ICS; 12.6 µM (active) with N140; 10 µM (active) with P93_24. The Potency in the test with TAB109 was 11.2 µM (active); in the test with TAB113, 11.2 µM (active); with TAB165, 8.91 µM (active); in the test on W2, 3.01 µM (active). In the test with CRL-7250, the max response was -12.1%.
Consider `Cc1cc(C)c(/C=C2\C(=O)Nc3ccccc32)[nH]1`, for which the Potency result in the test on Dd2, in the test on ECU, in the test with FAB9, in the test on GB4, in the test on HB3 and with JCK was “inactive” throughout. In addition, the Potency entry with N140, with P93_24, with P94_40, with PAD, with PC15 and with PC26 was “inactive” each time. Also, the Potency result in the test on PC49, with SC27B, in the test on TAB109, in the test with TAB113, in the test with TAB165 and with W2 was “inactive” throughout. In addition, the max response in the test on CRL-7250 was -6.15%.
`COC(=O)[C@@H](N)Cc1ccc(O)c(O)c1`: the Potency entry in the test on Dd2, in the test on ECU, in the test on FAB9, with HB3, in the test on ICS and with JCK was “inactive” in each case. Moreover, the Potency result in the test on N140, in the test with P93_24, in the test on P94_40, with PAD, in the test on PC15 and with PC26 was “inactive” in each case. Also, the Potency entry with PC49, with SC27B, in the test on TAB109 and in the test on TAB165 was “inactive” throughout. For the same compound, the max response in the test with CRL-7250 is 0.35%.
`C[C@]12CCC(=O)C=C1CC[C@@H]1[C@@H]2CC[C@@]2(C)[C@H]1CC[C@]2(O)C(=O)CO`: the Potency result with Dd2, with ECU, in the test on FAB9, in the test with GB4, with HB3 and in the test with JCK was “inactive” each time. Further, the Potency result in the test with N140, with P93_24, in the test with P94_40, with PAD, in the test on PC15 and in the test on PC49 was “inactive” each time. Besides, the Potency entry in the test on SC27B, with TAB109, with TAB113, in the test with TAB165 and in the test with W2 was “inactive” each time. Further, the max response in the test on CRL-7250 was -9.98%.
Consider `OC(CCN1CCCCC1)(c1ccccc1)C1CCCCC1` (stereo not drawn), for which the Potency entry with FAB9, in the test with GB4, in the test with HB3, in the test on JCK, with PAD and in the test on PC15 was “inactive” throughout. The Potency result in the test with SC27B, in the test with TAB113 and with TAB165 was “inactive” in each case. In the test with W2, the Potency is 6.01 µM (active). Also, in the test with CRL-7250, the call was inactive.
For `NC(N)=N/N=C/c1c(Cl)cccc1Cl`, the Potency in the test with GB4 was 12 µM (active); in the test with ICS it was 8.91 µM (active); with W2 it was 12 µM (active). Also, the Potency result in the test with JCK, in the test with PC49 and in the test on SC27B was “inactive” each time. For the same compound, the max response in the test with CRL-7250 was 3.75%.
